Experiment [1] addresses Lysosomal alpha-glucosidase (Homo sapiens) (UniProt P10253). In words: Confirmation of Inhibitors and Activators of Purified Human alpha-Glucosidase (AID 2115; active = well fitted curve in either direction with a large enough effect). In short, it runs like this: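 Fluorogenic 4-MU-substrate hydrolysis (400 uM substrate, 4 nM human enzyme) over 20 min at room temperature, pH 5.0 citrate buffer plus 0.005% Tween-20; NaOH/glycine stop, then ex 365/em 440 nm read. Titration up to 77 uM; Hill-equation AC50, normalized to no-enzyme and full-activity controls.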

A short description of experiment [2]: qHTS for differential inhibitors of proliferation of Plasmodium falciparum line 7G8 (AID 1815).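 Also: parasite growth measured after three days of incubation.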 On the technique in general: Quantitative high-throughput screening tests each substance at several concentrations.
Experiment [3] is described as follows: qHTS for differential inhibitors of proliferation of Plasmodium falciparum line 3D7 (AID 1876). Also: potency is read from the fitted curve at half-maximal effect.
Experiment [4] can be described thus: qHTS for differential inhibitors of proliferation of Plasmodium falciparum line Dd2 (AID 1882). Also: nearly all actives have a fitted effect of over 65% in size. The method in brief:
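SYBR Green DNA fluorescence (ex 485, em 535 nm) after overnight lysis quantifies parasite growth; compound exposure lasted 72 h at 37 C on infected red cells at 2.5% hematocrit, 0.3% parasitemia (final). Artemisinin 0.29 uM and vehicle wells define normalization.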

Experiment [5] can be described thus: qHTS for differential inhibitors of proliferation of Plasmodium falciparum line W2 (AID 1883).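 Also: potency is read from the fitted curve at half-maximal effect; parasites grown with compound for 72 h before lysis and staining.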 The conditions noted are these: Plasmodium falciparum W2 proliferation inhibition.
A short description of experiment [6]: qHTS for differential inhibitors of proliferation of Plasmodium falciparum line HB3 (AID 1886).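 Also: parasites grown with compound for 72 h before SYBR Green readout.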 Also: potency is read from the fitted curve at half-maximal effect. The conditions noted are these: Potency: Plasmodium falciparum HB3 proliferation inhibition.
The target in experiment [7] is Ferritin light chain (Equus caballus) (UniProt P02791). In words: qHTS Validation Assay for Identification of Novel General Anesthetics (AID 2323). The method in brief: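 Apoferritin from horse spleen (10 uM) was mixed with 1-aminoanthracene at 50% saturation in PBS, then compounds were added. After 10 min at room temperature, fluorescence was read (ex 380 nm, em 535 nm) and normalized to free-probe and complex controls.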
Chain of Ferritin light chain (Equus caballus) (P02791 2-175 limits assumed): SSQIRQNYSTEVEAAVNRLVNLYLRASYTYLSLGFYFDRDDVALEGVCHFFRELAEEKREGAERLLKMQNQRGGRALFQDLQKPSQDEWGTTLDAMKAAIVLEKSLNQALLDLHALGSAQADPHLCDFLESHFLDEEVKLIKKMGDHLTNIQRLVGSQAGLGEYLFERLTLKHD

Experiment [8] deals with ATP-dependent DNA helicase Q1 (Homo sapiens) (UniProt P46063). Nature of the experiment: qHTS Validation Assay for Inhibitors of RecQ-Like Dna Helicase 1 (RECQ1) (AID 2353). In short, it runs like this:
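RECQ1T1 50 nM; forked duplex (20 bp + 30-nt ss tails) 200 nM, ATP 2 mM final; pH 8.0, 2 mM MgCl2, 2.5 ug/ml poly(dI-dC); 15 min compound preincubation; discontinuous kinetic read over 2 h at RT.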

Experiment [9] deals with RecQ-like DNA helicase BLM (Homo sapiens) (UniProt P54132). Nature of the experiment: qHTS Validation Assay for Inhibitors of Bloom's syndrome helicase (BLM) (AID 2364). In short, it runs like this:
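BLM 50 nM in 25 mM Tris-HCl pH 8.0, 5 mM NaCl, 2 mM MgCl2, 1 mM DTT, 0.01% Tween-20, 2.5 ug/ml poly(dI-dC); 15 min cpd preinc, RT. Start: 200 nM forked DNA + 2 mM ATP (final). TAMRA read, 2 reads 2 h apart.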

Experiment [10] can be described thus: Cytometric Cell-Based qHTS for Inhibitors of the mTORC1 Signaling Pathway in MEF (Tsc2-/-, p53-/-) Cells (AID 2660).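 Also: Tsc2 and p53 null MEFs carrying empty vector with compound for 24 h; percent of cells above a phospho-rpS6 to PI ratio cutoff in each well.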 The method in brief: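 Immunofluorescence qHTS of rpS6 Ser235/236 phosphorylation: MEFs (Tsc2-/-, p53-/-) treated 24 h, 37 C, in DMEM + 10% FBS. Alexa-488 signal normalized to PI count, referenced to rapamycin (7.5 nM) and DMSO; PI cell number recorded for viability.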

Experiment [11] can be described thus: High Content Imaging Cell-Based qHTS for Inhibitors of the mTORC1 Signaling Pathway in MEF (Tsc2-/-, p53-/-) Cells (AID 2666).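 Also: percent of cells scored positive for phospho-rpS6 Ser235/236 immunostaining by imaging.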 The conditions noted are these: at 38.3 µM (top of the series). In short, it runs like this:
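Inhibition of rpS6 phosphorylation is measured by immunofluorescence imaging in empty-vector Tsc2-/-, p53-/- mouse embryonic fibroblasts after 24 hrs compound exposure at 37 degree Celsius. Results are reported as % positive cells per well.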

Experiment [12] is described as follows: High Content Imaging Cell-Based qHTS for Inhibitors of the mTORC1 Signaling Pathway in MEF Cells (AID 2667).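 Also: Tsc2-/- p53-/- MEFs stably re-expressing wild-type Tsc2 exposed 24 h.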 In short, it runs like this: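 Fixed-cell imaging of phospho-S6 (Ser235/236, Alexa-488) after 24 hrs of compound treatment at 37 degree Celsius. Signal was normalized to Hoechst, and thresholds from the highest and lowest wells split cells into % active versus % non-active.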

The nature of experiment [13]: Cytometry Cell-Based qHTS for Inhibitors of the mTORC1 Signaling Pathway in MEF cells (AID 2668).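 Also: Tsc2-/- p53-/- mouse embryonic fibroblasts stably re-expressing wild-type Tsc2; percent cells positive for phospho-rpS6 Ser235/236 relative to propidium iodide stain.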 In short, it runs like this: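 Pathway inhibition in WT Tsc2-rescued Tsc2-/-, p53-/- MEFs is measured as the Alexa-488 phospho-rpS6 to propidium iodide intensity ratio after 24 hrs of compound at 37 degree Celsius. PI-stained cell number gives viability.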
Experiment [14] can be described thus: Validation screen for small molecules that induce DNA re-replication in MCF 10A normal breast cells (AID 463097). Also: nearly all actives have a fitted effect of over 60% in size. In short, it runs like this:
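DNA re-replication was detected as a rise in nuclei with elevated Hoechst fluorescence after a 48 hr compound exposure of MCF 10A cells at 37 C.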

Experiment [15] deals with Ubiquitin carboxyl-terminal hydrolase 2 (Homo sapiens) (UniProt O75604). Nature of the experiment: qHTS Validation Assay for Inhibitors of Ubiquitin-specific Protease USP2a Using CHOP2 as the Reporter (AID 463106). In short, it runs like this:
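Inhibition is expressed relative to NEM as the full-inhibition control, with concentration-response curves classed by fit quality, magnitude and activity. Enzyme (USP2 core, 10nM) meets 25nM Ub-CHOP2 after compound preincubation; readings are taken at 60min.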

The target in experiment [16] is DNA polymerase III PolC-type (Bacillus subtilis (strain 168)) (UniProt P13267). In words: qHTS Validation Assay for the Inhibitors of DNA Replication in Gram-Positive Bacteria (AID 485295).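 Also: reconstituted holoenzyme with PolC plus beta clamp SSB and primase; PicoGreen fluorescence of double-stranded DNA made on primed circular M13 template.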 In short, it runs like this: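 Primed replication of single-stranded M13Gori by a four-protein B. subtilis holoenzyme is measured at room temperature. Double-stranded product is quantified by PicoGreen fluorescence after an EDTA stop; inhibition is scaled between DMSO and EDTA controls.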
Chain of DNA polymerase III PolC-type (Bacillus subtilis (strain 168)) (P13267 whole entry, looked up): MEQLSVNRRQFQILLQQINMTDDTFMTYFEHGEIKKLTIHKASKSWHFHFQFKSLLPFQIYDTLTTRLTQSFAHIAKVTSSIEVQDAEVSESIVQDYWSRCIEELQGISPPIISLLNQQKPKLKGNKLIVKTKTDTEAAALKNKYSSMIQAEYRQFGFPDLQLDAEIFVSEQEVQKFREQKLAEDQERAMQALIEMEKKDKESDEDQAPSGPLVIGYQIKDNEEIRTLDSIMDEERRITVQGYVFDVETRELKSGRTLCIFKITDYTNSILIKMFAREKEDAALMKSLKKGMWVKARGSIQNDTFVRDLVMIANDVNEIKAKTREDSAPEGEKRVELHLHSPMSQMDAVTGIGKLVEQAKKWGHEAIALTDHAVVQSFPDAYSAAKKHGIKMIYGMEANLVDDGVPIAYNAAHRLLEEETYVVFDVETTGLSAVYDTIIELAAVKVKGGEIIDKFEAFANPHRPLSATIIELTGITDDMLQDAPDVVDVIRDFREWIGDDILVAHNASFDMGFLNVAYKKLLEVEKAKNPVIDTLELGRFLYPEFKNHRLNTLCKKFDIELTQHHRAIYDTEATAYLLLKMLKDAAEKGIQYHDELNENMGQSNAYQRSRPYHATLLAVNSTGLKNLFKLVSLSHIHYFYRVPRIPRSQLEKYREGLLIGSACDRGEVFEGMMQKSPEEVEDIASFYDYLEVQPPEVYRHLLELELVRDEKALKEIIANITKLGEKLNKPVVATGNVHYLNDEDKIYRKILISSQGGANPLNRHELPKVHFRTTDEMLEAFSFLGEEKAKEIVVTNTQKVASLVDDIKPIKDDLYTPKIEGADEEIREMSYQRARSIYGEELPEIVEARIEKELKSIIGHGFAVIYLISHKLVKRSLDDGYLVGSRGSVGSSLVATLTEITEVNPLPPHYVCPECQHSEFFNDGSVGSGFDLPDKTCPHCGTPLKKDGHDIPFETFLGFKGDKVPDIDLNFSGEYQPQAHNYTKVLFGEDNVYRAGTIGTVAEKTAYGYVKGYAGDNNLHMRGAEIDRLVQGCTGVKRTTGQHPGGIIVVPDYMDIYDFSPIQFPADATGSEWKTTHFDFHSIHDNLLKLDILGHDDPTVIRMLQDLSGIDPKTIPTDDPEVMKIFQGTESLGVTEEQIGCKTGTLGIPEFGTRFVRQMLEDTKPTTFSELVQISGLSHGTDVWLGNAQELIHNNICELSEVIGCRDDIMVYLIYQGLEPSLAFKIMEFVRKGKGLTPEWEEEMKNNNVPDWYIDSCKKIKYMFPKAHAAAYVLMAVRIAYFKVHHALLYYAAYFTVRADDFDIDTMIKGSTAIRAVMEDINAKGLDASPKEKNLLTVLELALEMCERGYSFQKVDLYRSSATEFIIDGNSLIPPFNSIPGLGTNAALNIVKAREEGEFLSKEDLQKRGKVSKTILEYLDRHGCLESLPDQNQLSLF

The target of experiment [17] is Tumor susceptibility gene 101 protein (Homo sapiens) (UniProt Q99816). Nature of the experiment: qHTS Validation Assay for Iinhibitors of HIV-1 Budding by Blocking the Interaction of PTAP/TSG101 (AID 485342; calls by dose curve). In short, it runs like this:
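Fluorescence anisotropy measured PTAP-Tsg101 interaction. Final concentrations were 10 uM protein domain and 50 nM labeled peptide, equilibrated 20 min at room temperature.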

The nature of experiment [18]: qHTS for differential inhibitors of proliferation of Plasmodium falciparum line GB4 (AID 1816).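 Also: parasite growth measured after 72 h incubation.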
Experiment [19] in a line: qHTS for differential inhibitors of proliferation of Plasmodium falciparum line D10 (AID 1877).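 Also: parasites grown with compound for 72 h before DNA staining.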
Experiment [20] is described as follows: qHTS Assay for Modulators of Human Peripheral Myelin Protein 22 (PMP22) Expression/Activity (AID 1967; active = well fitted curve in the direction sought with a large enough effect in the signal ratio; the % refers to the signal ratio). The method in brief: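 Quantitative HTS in a mouse Schwann cell line expressing dual click beetle luciferases: Pmp22 promoter (green) and control EF-alpha promoter (red). After 24h treatment, corrected green/red signal ratio gave %Activity relative to untreated cells.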

The structures appear in SMILES notation. Inconclusive results are not listed. Activity calls are given as the source filed them. Unless noted, calls follow the shape of the dose curve; as a rule, active = well fitted curve in the direction sought with a large enough effect; inconclusive = small, poorly fitted or top-dose-only effect, or another doubt; inactive = no such curve, though single readings can be large; an effect the other way counts as inactive or inconclusive.

Chain of Tumor susceptibility gene 101 protein (Homo sapiens) (Q99816 whole entry, looked up, the tested form may be a part): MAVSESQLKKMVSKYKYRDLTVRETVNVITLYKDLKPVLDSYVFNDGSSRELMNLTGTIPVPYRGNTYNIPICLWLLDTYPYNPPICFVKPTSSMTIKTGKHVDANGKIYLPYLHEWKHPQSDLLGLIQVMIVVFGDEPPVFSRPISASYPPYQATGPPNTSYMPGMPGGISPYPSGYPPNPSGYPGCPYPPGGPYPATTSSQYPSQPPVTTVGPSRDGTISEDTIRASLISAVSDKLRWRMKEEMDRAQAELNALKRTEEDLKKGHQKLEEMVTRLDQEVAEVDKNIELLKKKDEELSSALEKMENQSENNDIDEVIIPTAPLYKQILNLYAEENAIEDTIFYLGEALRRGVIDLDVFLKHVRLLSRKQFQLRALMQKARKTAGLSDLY
Chain of Ubiquitin carboxyl-terminal hydrolase 2 (Homo sapiens) (O75604 whole entry, looked up): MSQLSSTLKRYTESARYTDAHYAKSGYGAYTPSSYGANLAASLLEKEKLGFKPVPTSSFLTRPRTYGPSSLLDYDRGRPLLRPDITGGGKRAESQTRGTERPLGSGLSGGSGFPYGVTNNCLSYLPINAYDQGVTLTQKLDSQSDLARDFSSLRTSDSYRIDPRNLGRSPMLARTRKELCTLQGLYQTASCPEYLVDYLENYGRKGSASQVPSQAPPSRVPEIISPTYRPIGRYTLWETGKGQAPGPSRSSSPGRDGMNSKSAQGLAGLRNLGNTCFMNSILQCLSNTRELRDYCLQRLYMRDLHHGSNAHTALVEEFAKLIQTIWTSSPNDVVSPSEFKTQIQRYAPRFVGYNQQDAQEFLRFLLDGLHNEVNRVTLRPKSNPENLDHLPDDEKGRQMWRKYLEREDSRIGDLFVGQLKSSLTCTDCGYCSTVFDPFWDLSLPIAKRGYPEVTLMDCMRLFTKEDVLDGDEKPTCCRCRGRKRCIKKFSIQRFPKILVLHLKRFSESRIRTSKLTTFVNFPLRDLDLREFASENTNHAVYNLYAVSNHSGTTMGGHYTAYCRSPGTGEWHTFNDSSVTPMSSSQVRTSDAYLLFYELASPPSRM
Chain of RecQ-like DNA helicase BLM (Homo sapiens) (P54132 whole entry, looked up): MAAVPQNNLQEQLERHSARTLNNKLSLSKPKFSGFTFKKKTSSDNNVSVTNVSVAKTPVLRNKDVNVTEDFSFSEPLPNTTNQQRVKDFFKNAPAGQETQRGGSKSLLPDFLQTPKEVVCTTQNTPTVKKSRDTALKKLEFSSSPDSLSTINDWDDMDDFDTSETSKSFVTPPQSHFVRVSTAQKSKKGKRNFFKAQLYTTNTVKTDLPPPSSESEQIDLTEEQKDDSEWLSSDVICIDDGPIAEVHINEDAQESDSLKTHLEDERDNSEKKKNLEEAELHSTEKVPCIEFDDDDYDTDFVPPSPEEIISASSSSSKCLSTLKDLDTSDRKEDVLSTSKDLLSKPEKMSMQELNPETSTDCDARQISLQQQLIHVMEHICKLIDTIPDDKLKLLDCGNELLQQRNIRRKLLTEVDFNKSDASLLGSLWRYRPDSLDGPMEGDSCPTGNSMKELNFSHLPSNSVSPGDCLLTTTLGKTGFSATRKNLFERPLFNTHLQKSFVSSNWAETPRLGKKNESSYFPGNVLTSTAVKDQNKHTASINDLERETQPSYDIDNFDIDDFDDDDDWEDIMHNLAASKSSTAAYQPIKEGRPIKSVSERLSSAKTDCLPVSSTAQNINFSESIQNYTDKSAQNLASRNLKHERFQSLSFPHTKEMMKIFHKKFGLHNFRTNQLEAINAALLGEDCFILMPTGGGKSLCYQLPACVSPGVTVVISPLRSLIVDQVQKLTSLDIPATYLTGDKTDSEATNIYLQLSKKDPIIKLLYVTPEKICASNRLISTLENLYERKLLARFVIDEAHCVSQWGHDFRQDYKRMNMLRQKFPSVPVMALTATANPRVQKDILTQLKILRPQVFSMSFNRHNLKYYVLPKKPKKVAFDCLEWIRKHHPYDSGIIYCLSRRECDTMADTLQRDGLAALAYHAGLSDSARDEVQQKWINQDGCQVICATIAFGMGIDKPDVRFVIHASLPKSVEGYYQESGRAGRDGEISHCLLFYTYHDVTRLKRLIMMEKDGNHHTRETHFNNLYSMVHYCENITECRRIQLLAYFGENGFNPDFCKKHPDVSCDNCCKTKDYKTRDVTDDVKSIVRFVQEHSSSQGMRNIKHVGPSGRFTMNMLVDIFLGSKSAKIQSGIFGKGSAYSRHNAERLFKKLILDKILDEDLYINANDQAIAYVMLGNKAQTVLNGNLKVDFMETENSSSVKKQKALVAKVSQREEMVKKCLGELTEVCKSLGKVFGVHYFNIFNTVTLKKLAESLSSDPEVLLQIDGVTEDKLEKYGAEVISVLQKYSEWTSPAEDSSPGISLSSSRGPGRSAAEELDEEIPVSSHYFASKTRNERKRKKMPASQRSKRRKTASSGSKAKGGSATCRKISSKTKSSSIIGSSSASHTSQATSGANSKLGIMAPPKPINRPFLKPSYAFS
Chain of ATP-dependent DNA helicase Q1 (Homo sapiens) (P46063 whole entry, looked up): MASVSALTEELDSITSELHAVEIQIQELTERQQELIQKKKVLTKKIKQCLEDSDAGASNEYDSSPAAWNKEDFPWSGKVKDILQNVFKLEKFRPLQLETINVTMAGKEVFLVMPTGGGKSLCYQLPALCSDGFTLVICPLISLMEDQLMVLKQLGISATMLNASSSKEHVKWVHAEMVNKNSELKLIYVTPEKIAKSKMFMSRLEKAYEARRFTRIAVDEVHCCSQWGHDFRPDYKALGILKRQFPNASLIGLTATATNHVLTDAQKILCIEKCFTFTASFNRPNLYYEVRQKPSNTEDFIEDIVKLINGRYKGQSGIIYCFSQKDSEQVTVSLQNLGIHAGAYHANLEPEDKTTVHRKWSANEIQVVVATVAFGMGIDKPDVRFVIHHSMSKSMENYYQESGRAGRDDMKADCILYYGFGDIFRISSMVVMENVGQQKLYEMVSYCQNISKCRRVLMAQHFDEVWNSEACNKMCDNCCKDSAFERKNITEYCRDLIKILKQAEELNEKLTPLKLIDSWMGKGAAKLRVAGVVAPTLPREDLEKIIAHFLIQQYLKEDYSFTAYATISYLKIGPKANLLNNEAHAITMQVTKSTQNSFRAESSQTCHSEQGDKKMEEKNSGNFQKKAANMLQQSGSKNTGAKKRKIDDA

In the case of `CCCCN1C[C@H](O)[C@@H](O)[C@H](O)[C@H]1CO`, in experiment [1], the compound was called inactive.

As to `NC(N)=NCc1cccc(I)c1`, the compound was called inactive in [2], in [4], in experiment [7], in experiment [8], in experiment [9] and in experiment [10]. The outcome in [11], in [12], in experiment [13], in experiment [14], in experiment [15] and in experiment [16] was inactive. The outcome in experiment [17] was inactive. The Potency is 8.91 µM (active) in experiment [3], 10 µM (active) in experiment [5] and 6.31 µM (active) in experiment [6].

For `CN=C(N)NCCC[C@H](N)C(=O)O`, the outcome in experiment [10], in experiment [11], in experiment [12], in [13], in experiment [15] and in [16] was inactive. In [17], the compound was called inactive.

`CC(C)(C)NC[C@H](O)COc1nsnc1N1CCOCC1`: the call in [10], in experiment [11], in experiment [12], in experiment [13], in experiment [15] and in [16] was inactive. In addition, the compound was classed as inactive in [17].

For the compound `CC(=O)OCC1=C(C(=O)O)N2C(=O)[C@@H](NC(=O)CSc3ccncc3)[C@H]2SC1`, the call in experiment [2], in [18], in [19], in experiment [4], in experiment [20] and in experiment [7] was inactive. In addition, the outcome in [9] and in experiment [14] was inactive. The Potency result in experiment [3] and in experiment [6] was “inactive” each time.

Consider `CCOC(=O)[C@H](CCc1ccccc1)N[C@@H](C)C(=O)N1[C@H](C(=O)O)C[C@H]2CCCC[C@@H]21`, for which the compound was called inactive in experiment [10], in experiment [11], in experiment [12], in [13], in experiment [15] and in experiment [16]. Further, the compound was classed as inactive in experiment [17].

Source of the values: PubChem BioAssay (NCATS).
